From PubChem
E-sel TNF inh – E-selectin induction blockers in HUVEC – imaging, immunofluorescence, high content, primary screen; HUVEC TNFa-induced E-selectin immunofluorescence; inhibition, % at 2 µM; 0.71% of 120,000 active; AID 1246, 2008;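 active = inhibition above the batch mean plus 3 SD, and confirmed as a hit on visual image review, cut at about 43% in these data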;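 note: 0% = TNF-stimulated DMSO wells and 100% = unstimulated control wells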
NFkB transloc pot – enhancers of NFkB p65 translocation in HUVEC – imaging, IL-1B stimulus, high-content imaging, primary screen; AID 819, 2007; 0.3% of 94,000 active; HUVEC IL-1B NFkB p65 nuclear translocation imaging; activation, % at 2 µM;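 active = activation above 40%, about the mean plus 3 SD, also judged a hit on visual image review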;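 note: percent activation is computed from the nuclear over cytoplasmic p65 intensity ratio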
VCAM1 TNFa inh – inhibitors of TNFa-induced VCAM1 expression, primary screen, imaging, HUVEC, TNFa stimulus, immunofluorescence; HUVEC TNFa-induced VCAM-1 immunofluorescence, high-content imaging; inhibition, % at 2 µM; 0.48% of 95,000 active;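 active = inhibition above the batch mean plus 3 SD, with images confirmed as a hit by eye, cut at about 37% in these data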;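 note: 0% = TNF-stimulated DMSO wells and 100% = unstimulated control wells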
IL1B cytotox – cytotoxicity in IL-1B stimulated HUVEC, primary screen, cytotoxicity control for IL-1B NFkB translocation project, imaging, Hoechst nuclear count, IL-1B stimulus; HUVEC cell count loss; cell count reduction, % at 2 µM; 0.41% of 94,000 active;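 active = cell count reduction more than 3 SD above the screen-wide mean, cut at about 70% in these data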;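 note: normalized per plate to untreated control cells as the no-loss baseline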
IL1B NFkB inh – inhibitors of IL-1B driven NFkB p65 nuclear import, primary screen, imaging, HUVEC, IL-1B stimulus, high-content imaging; HUVEC IL-1B NFkB p65 nuclear translocation imaging; inhibition, % at 2 µM; 0.43% of 94,000 active; AID 796, 2007;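 active = inhibition above about 30% together with a positive call from visual inspection of the well image, limit read from the data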;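 note: nuclear over cytoplasmic p65 intensity ratio measured by imaging; 0% = IL-1B stimulated DMSO wells and 100% = unstimulated DMSO wells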
HUVEC tox TNFa – cytotoxicity in TNFa-stimulated HUVEC, primary screen, cytotoxicity control for VCAM1 expression modulator project, imaging, Hoechst nuclei count; 0.17% of 93,000 active; cell count reduction, % at 2 µM; HUVEC TNFalpha-stimulated, Hoechst cell count;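 active = cell count reduction exceeding the screen mean by over 5 SD, scaled to untreated wells per plate, cut at about 78% in these data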;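 note: cells counted after 24 h of TNF alpha exposure following the 1 h pretreatment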
The depositor's hits bear a star; . = no result shown. In the library only some 1.7% were active in any assay of this set; here they are far more common.

SMILES | E-sel TNF inh | NFkB transloc pot | VCAM1 TNFa inh | IL1B cytotox | IL1B NFkB inh | HUVEC tox TNFa
COc1ccc(/C=C/C(=O)NC(=S)Nc2cc([N+](=O)[O-])ccc2O)cc1OC | -21 | . | . | . | . | .
Nc1nnc(SCc2ccc(F)cc2)n1-c1ccccc1 | 8 | 33 | -8 | -29 | -33 | .
O=C(Cn1ncc2c(=O)oc3ccccc3c21)Nc1nc2ccccc2s1 | 8 | -5 | -12 | 3 | 5 | 6
O=C(NC1CCCCC1)C(c1cccs1)N(C(=O)c1ccco1)c1ccc2c(c1)OCCO2 (stereo unspecified) | 60* | 0 | -20 | -36 | 0 | 8
O=C(COc1ccc2ccccc2c1)Nc1ccc(S(=O)(=O)N2CCCCCC2)cc1 | -24 | -1 | -4 | -59 | 2 | -36
CCOc1ccc2ccccc2c1/C=N/n1cncn1 | 7 | -18 | 88* | 2 | 18 | -29
COc1cc(CNC2CCC(C)C2)cc(OC)c1 (stereo unspecified) | 4 | 10 | -5 | 89* | -10 | 14
CCOC(=O)c1c(C)[nH]c(C2=NNC(=Nc3cccc(Cl)c3)SC2)c1C | 1 | . | . | . | . | .
CC(C)(C)c1ccc(C(=O)N2CCC(C(=O)NCc3ccncc3)CC2)cc1 | -46 | -100 | 14 | 94* | 100* | 3
O=C(Nc1c(C(=O)Nc2cccc3ccccc23)cnn1-c1ccccc1)c1ccco1 | -19 | -2 | -12 | 35 | 2 | -1
CN(c1ccc(C(=O)NCCSC(C)(C)C)cc1)S(C)(=O)=O | -3 | -5 | 6 | 87* | 5 | 9
O=c1c2c(n3nnnc3n1-c1ccccc1)-c1ccccc1CC21CCCC1 | 100* | -6 | -3 | -2 | 6 | -28
CC1=NN(C(=O)c2ccc(Cn3nc(C)cc3C)o2)C(O)(C(F)(F)F)C1 (stereo unspecified) | 6 | -10 | -27 | 0 | 10 | 7
Cn1ccnc1SCC(=O)Nc1cccc([N+](=O)[O-])c1 | -17 | . | . | . | . | .
COc1cc(NC(=O)c2cc3c(Cl)nc4ccccc4c3s2)cc(OC)c1OC | -10 | . | . | . | . | .
Cc1ccc2c(c1)cc1c(=O)[nH]ncn12 | -24 | 4 | 9 | -42 | -4 | -20
O=Cc1cn(CC(=O)Nc2ccc(F)cc2)c2ccccc12 | -13 | . | . | . | . | .
CCCCc1nc(N2CCOCC2)c(C#N)c2c1COC(C)(C)C2 | -6 | -6 | 10 | -19 | 6 | -2
CN(Cc1ccccc1)C(=S)NC(=O)C1CCCCC1 | 93* | . | . | . | . | .
Cc1cc(C)n(-c2nc3ccccc3nc2N2CCN(C(=O)c3ccc(Cl)cc3)CC2)n1 | -16 | -9 | 92* | 8 | 10 | .
COc1ccc(Cn2c(CCCO)nc3ccccc32)cc1OC | 3 | -9 | 0 | 18 | 9 | 81*
CCCOc1ccc(OCCSc2ncccn2)cc1 | -13 | 44* | 15 | -34 | -44 | -6
CCOC(=O)c1nnn(-c2nonc2N)c1CN(CC)c1ccccc1 | 10 | 0 | 2 | -43 | 0 | -23
Cc1oc2c(cc(NS(=O)(=O)c3cccs3)c3ccccc32)c1C(=O)OC(C)C | -31 | 26 | 2 | 3 | -26 | -4
COc1ccc(C(C)=O)cc1CSc1nnc(-c2ccccc2O)n1-c1ccccc1 | 10 | -4 | -25 | -14 | 0 | .
SMILES | E-sel TNF inh | NFkB transloc pot | VCAM1 TNFa inh | IL1B cytotox | IL1B NFkB inh | HUVEC tox TNFa
COc1ccc(-n2nc([N+](=O)[O-])c(=NCCc3ccc(Cl)cc3)n2O)cc1 | 55* | 7 | 4 | 2 | -7 | 2
CCC(C)c1ccc(OCCn2cc(/C=N/NC(=O)CSc3nnc(C)s3)c3ccccc32)cc1 (stereo unspecified) | -17 | 3 | 7 | -24 | -4 | -15
Cc1noc(-c2ccccc2OC(=O)c2ccccc2)n1 | 8 | 53* | 6 | 1 | -53 | -34
CCc1ccccc1NC(=O)CSc1nc2n[nH]c(C)c2c(=N)n1-c1cccc(OC)c1 | 54* | . | 9 | . | . | -14
CCn1c(SCC(=O)N2CCc3ccccc32)nnc1-c1ccco1 | . | 10 | 22 | -18 | -10 | 34
CCOC(=O)c1c(NC(=O)CN2CCOCC2)sc(C(=O)NC)c1C | -3 | -1 | 3 | -14 | 1 | 0
CN(C)c1nc(C=C(C#N)C#N)c(Cl)n1-c1ccc(F)cc1 | 87* | . | . | . | . | .
CS(=O)(=O)N1CCCC(C(=O)NCc2ccc(F)cc2)C1 (stereo unspecified) | -47 | . | . | . | . | .
